The list is not random: actives were taken first. Their share in the collection is about 1.1%.
p53 reactivation – restores transcriptional activity of mutant p53 | AID 504706 | H1299 p53-A138V BP100-luciferase reporter, luminescence, 24 h | Potency, µM (titrated, usually from 92.2 µM), usual class: activators | 320,000 tested, 0.063% active; further: nearly all actives have a fitted effect of over 45% in size
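p53-null H1299 cells stably carrying temperature-sensitive p53-A138V and a BP100-luciferase reporter were pinned with compounds (4-point, 1:5 series) and held 24 hrs at 37 deg C. Luminescence was read 10 min after detection reagent.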
gsp antagonist – antagonists of gsp mutant (McCune-Albright syndrome); gsp-mutant cells, cAMP HTRF, 30 min; Potency, µM (titrated, usually from 76.9 µM), hits mostly inhibitors; 340,000 tested, 0.4% active; AID 624288; calls by dose curve; cell line not stated here;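 further: intracellular cAMP measured with PDE inhibitor Ro 20-1724 present during compound exposure; nearly all actives have a fitted effect of over 65% in size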
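Cells in G418 medium, seeded 16-24 h, 37C; buffer exchange to DPBS + 1 mM CaCl2, 0.5 mM MgCl2, 0.05% BSA; cpds in DMSO + […] (300 uM stock), 30 min 37C; HTRF cAMP detection.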
RXFP1 antagonist – RXFP1 (human) relaxin receptor antagonism | 350,000 tested, 0.59% active | Q9HBX9 | activity change, negative = inhibition, % at 57.5 µM | HEK293-RXFP1, relaxin-stimulated cAMP HTRF, 30 min; active compounds read low;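 active means activity change of -60% or lower, but not beyond a set lower limit; inconclusive means change between -60% and -40%, or beyond the set limit; inactive means change above -40%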
Target sequence (Q9HBX9 whole entry, looked up): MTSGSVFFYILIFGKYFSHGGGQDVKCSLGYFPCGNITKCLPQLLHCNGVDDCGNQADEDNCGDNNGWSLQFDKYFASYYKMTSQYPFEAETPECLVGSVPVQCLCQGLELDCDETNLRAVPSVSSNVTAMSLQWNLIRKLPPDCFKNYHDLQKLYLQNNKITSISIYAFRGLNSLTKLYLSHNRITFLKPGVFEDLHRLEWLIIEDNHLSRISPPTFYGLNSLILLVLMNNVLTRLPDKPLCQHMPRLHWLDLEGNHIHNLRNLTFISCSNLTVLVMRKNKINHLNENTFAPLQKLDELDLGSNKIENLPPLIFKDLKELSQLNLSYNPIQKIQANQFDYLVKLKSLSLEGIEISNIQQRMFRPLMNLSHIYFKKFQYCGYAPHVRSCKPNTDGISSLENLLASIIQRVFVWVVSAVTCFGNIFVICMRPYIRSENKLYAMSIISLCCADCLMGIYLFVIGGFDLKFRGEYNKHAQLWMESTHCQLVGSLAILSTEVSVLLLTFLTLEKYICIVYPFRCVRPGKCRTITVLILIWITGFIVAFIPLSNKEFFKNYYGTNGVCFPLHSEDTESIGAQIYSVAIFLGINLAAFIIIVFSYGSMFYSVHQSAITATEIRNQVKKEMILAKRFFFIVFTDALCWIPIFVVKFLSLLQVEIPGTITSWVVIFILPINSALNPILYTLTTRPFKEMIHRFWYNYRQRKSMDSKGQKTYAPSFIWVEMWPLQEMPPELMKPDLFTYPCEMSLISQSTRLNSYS
gsp ag – agonists of gsp mutant (McCune-Albright syndrome); gsp mutant cells, cAMP HTRF, 30 min; Potency, µM (top dose mostly 76.9 µM), hits mostly activators; 340,000 tested, 0.13% active; active means well fitted activation curve with a large enough effect; inconclusive means small, poorly fitted or top-dose-only effect, or another doubt; inactive means no such curve, though single readings can be large or run the other way; cell line not stated here;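 further: phosphodiesterase inhibitor Ro 20-1724 added with compounds to block cAMP breakdown; nearly all actives have a fitted effect of over 60% in size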
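Cells stably selected in G418 were plated at 2000/well, grown 16-24 hr, then given compounds in DMSO with the PDE inhibitor […] (300 uM solution added) for 30 min at 37C; cAMP was read by HTRF.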
RXFP1 agonist – agonists of human relaxin receptor RXFP1. Q9HBX9. HEK293T-RXFP1 cAMP TR-FRET, 30 min; response scale: percent of porcine relaxin response, buffer zero. Potency, µM (doses to about 57.5 µM), most hits filed as activators. 370,000 tested, 0.3% active. AID 2676; further: nearly all actives have a fitted effect of over 60% in size
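HEK293 cells stably expressing RXFP1, treated 30 min at 37C with compounds plus PDE4 inhibitor Ro 20174; cAMP measured by HTRF TR-FRET. Normalized to buffer and 29 nM porcine relaxin; EC50 by Hill fit.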
Tb PFK block – inhibitors of T. brucei phosphofructokinase; T. brucei PFK, ADP-Glo luminescence; Potency, µM (top dose mostly 57.5 µM), actives largely listed as inhibitors; 330,000 tested, 0.17% active; further: nearly all actives have a fitted effect of over 60% in size
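Activity is normalized to no-enzyme wells (full inhibition) and 1.25 nM enzyme wells (no inhibition). Reaction: 0.5 mM F6P, 0.1 mM ATP, 45 min RT, ADP-Glo luminescence; concentration-response curves fitted and classed by quality.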
Each line names hits and unclear results; the compound was inactive in the other large screens. Unless noted, the call rests on the fitted dose curve; in most records, active means well fitted curve in the direction sought with a large enough effect; inconclusive means small, poorly fitted or top-dose-only effect, or another doubt; inactive means no such curve, though single readings can be large; an effect the other way counts as inactive or inconclusive.

CCCn1c(C)cc(C(=O)CSc2nc3ccccc3c(=O)n2Cc2ccco2)c1C	p53 reactivation 25µM
Cn1c(N=Nc2ccccc2)nc2ccccc21	Tb PFK block 12µM (no result: p53 reactivation)
CC(C)(C)C(=O)/C(C#N)=C/c1cccs1	none
CCOC(=O)C1(Cc2ccc(OC)cc2)CCN(C(=O)c2cc(C)nn2C)CC1	none
O=C(CCCSc1ccc(Cl)cc1)Nc1cc(S(=O)(=O)N2CCOCC2)ccc1O	gsp antagonist 32µM, Tb PFK block inconclusive
CCOC(=O)c1c(C)[nH]c(C)c1S(=O)(=O)N(C)CC(=O)N1CCN(c2ccccc2OC)CC1	none (no result: p53 reactivation, gsp antagonist, RXFP1 antagonist, gsp ag, Tb PFK block)
CC(=O)c1sc(C(C)(C)C)cc1NC(=O)/C=C/C(=O)O	none
Oc1ccccc1N=Nc1ccccc1O	p53 reactivation inconclusive, gsp antagonist 35µM
COc1ccc(-c2nn(-c3ccccc3)cc2/C=C2/SC(=S)N(CCC(=O)O)C2=O)cc1	gsp antagonist 32µM
O=c1oc2ccccc2c(Nc2ccc(F)cc2)c1[N+](=O)[O-]	gsp antagonist inconclusive
COc1ccc(S(=O)(=O)Nc2cc(S(=O)(=O)N3CCOCC3)ccc2OC)cc1	none (no result: RXFP1 agonist)
O=C(Cc1c(F)c(F)c(F)c(F)c1F)Nc1nc(-c2ccccc2)cs1	RXFP1 antagonist -65.3
Cc1nn(-c2nc3ccccc3s2)c(C)c1Oc1ccccc1O	p53 reactivation 13µM, gsp antagonist inconclusive
COC(=O)C1C(=O)c2c([nH]c(C(=O)OC3CCCCC3)c2C)CC1C (stereo unspecified)	p53 reactivation inconclusive, Tb PFK block inconclusive (no result: RXFP1 antagonist)
CCOc1ccc(CNC(=O)c2ccc(-c3nc(CSc4ccc(C)cc4)c(C)o3)cc2)cc1	none (no result: p53 reactivation, gsp antagonist, RXFP1 antagonist, gsp ag, Tb PFK block)
CCOC(=O)c1ccc(NC(=O)c2ccc(C)c(S(=O)(=O)N3CCOCC3)c2)cc1	gsp antagonist 28µM, RXFP1 antagonist inconclusive
FC(F)(F)c1cccc(Nc2nc3nonc3nc2Nc2ccc(Cl)cc2)c1	RXFP1 antagonist -82 (no result: p53 reactivation, gsp antagonist, gsp ag, Tb PFK block)
Nc1nc(Sc2ccc([N+](=O)[O-])c3nonc23)c2[nH]cnc2n1	gsp ag 12.6µM (no result: p53 reactivation, RXFP1 agonist, Tb PFK block)
CC1(C)NC(=O)N(CC(=O)OCC(=O)Nc2cc(S(=O)(=O)N3CCCCC3)ccc2Cl)C1=O	none
COCCn1c(=S)[nH]c2cc(C(=O)N3CC(C)CC(C)C3)ccc2c1=O (stereo unspecified)	gsp ag inconclusive
Cc1cc(OCC(=O)OCC(=O)N(C)Cc2ccccc2C)ccc1Cl	none
COc1cc(NC(=O)COc2cc(O)c3c(c2)OC(C)(C)CC3=O)cc(OC)c1OC	gsp antagonist 35.5µM (no result: p53 reactivation, RXFP1 antagonist, gsp ag)
CCCCc1nc2cc(C(=O)NCc3cn(C)nc3C)ccc2o1	gsp antagonist 35µM
Cc1cccc(CN2CCc3c([nH]c4ccccc34)C2)c1	RXFP1 antagonist inconclusive
O=C(Nc1cccc(S(=O)(=O)Nc2ccc(Cl)cc2)c1)c1ccc(Cl)nc1	gsp antagonist 45µM
COc1ccc(-c2csc(NC(=O)[C@H](C)N3C(=O)C4CC=CCC4C3=O)n2)cc1OC (stereo partly specified)	none (no result: RXFP1 agonist)
C#CC(c1ccccc1)(c1ccccc1)n1ccnc1	none (no result: p53 reactivation, gsp antagonist, RXFP1 agonist, Tb PFK block)
CCn1nc(C)cc1-c1nnc(SCC(=O)Nc2ccccc2)n1CCCOC	none
Cc1cc(C)n(-c2nc(NCCCO)c3c4c(sc3n2)CCCC4)n1	p53 reactivation inconclusive
CC(=O)OCC1OC(COC(C)=O)(c2ccc(C)cc2)C(OC(C)=O)C1OC(C)=O (stereo unspecified)	none (no result: p53 reactivation, RXFP1 agonist, Tb PFK block)
Fc1ccc(CN2CCc3nc(N4CCN(c5ccccc5F)CC4)ncc3C2)c(F)c1	none (no result: p53 reactivation, gsp antagonist, gsp ag, Tb PFK block)
CS(=O)(=O)N1CCC(C(=O)O)CC1	none
CC(c1ccccc1)N1CCC(CNC(=S)Nc2cccc(Cl)c2)C1 (stereo unspecified)	RXFP1 antagonist inconclusive, gsp ag 28µM
COc1ccc(/C=C2/SC(=S)N(CCC(=O)O)C2=O)cc1	none
CCOc1ccc2[nH]c(=O)c(CN(CCCN3CCOCC3)Cc3nnnn3Cc3ccc(OC)cc3)cc2c1	none (no result: gsp antagonist)
CC(=O)Nc1ccc(NS(=O)(=O)c2cc([N+](=O)[O-])ccc2C)cc1	none (no result: gsp antagonist)
Cc1ccc(C(=O)c2coc3cc([N+](=O)[O-])c(O)c([N+](=O)[O-])c23)cc1	gsp antagonist 35µM
COC(=O)C1CCN(C(=O)c2cc(-c3ccc(Cl)s3)nc3ccccc23)CC1	gsp antagonist 32µM, gsp ag inconclusive
COc1ccc(C(=O)N=C2SC3CS(=O)(=O)CC3N2c2ccc(N(C)C)cc2)cc1OC (stereo unspecified)	RXFP1 antagonist -76, gsp ag inconclusive
O=C(NC(=S)Nc1ccccc1Br)C1CCCC1	p53 reactivation 28µM, gsp ag inconclusive
Cc1cnc(C(=O)NCCc2ccc(C(F)(F)F)cc2)cn1	none
CCCCOc1c(C(=O)Nc2ccccc2)nnn1-c1ccccc1	RXFP1 antagonist -87 (no result: gsp antagonist)
O=C(CC1C(=O)NCCN1Cc1cccc(Oc2ccccc2)c1)NCCn1cccn1 (stereo unspecified)	none
Cc1ccc(OC(F)F)c(NC(=O)Nc2cccc(C(F)(F)F)c2)c1	gsp antagonist 35µM
COC(=O)c1ccc(NC(=O)COc2ccc3c(c2)OCO3)cc1	none
COc1cc(NC(=O)Cn2ncc3c(=O)oc4ccccc4c32)cc(OC)c1OC	none (no result: p53 reactivation, gsp antagonist, RXFP1 antagonist, gsp ag, Tb PFK block)
CCC(=O)c1ccc(OCC(=O)Nc2cccc(S(=O)(=O)N(C)c3ccccc3)c2)cc1	gsp antagonist 28µM
COc1ccc(-c2nc(C(=O)NCC3CCCO3)cc3c2[nH]c2ccccc23)cc1 (stereo unspecified)	gsp antagonist 28µM (no result: RXFP1 antagonist, gsp ag)
OCC[C@@H]1C[C@H](O)[C@@H](O)[C@]2(CCCc3ccccc3O2)O1	none (no result: p53 reactivation, RXFP1 antagonist)
O=C(c1cccs1)N1N=C(c2ccccc2)CC1c1ccc(O)cc1 (stereo unspecified)	gsp antagonist 28µM, RXFP1 antagonist inconclusive
COc1ccc(N2C(=NC(=O)C3CCCCC3)SC3CS(=O)(=O)CC32)cc1OC (stereo unspecified)	none
COc1ccc(CNC(=O)CCc2nnc3ccc(N4CCC5(CC4)OCCO5)nn23)cc1	RXFP1 agonist inconclusive
Cc1cccc(NC(=O)C2CCN(S(=O)(=O)c3c(C)c(C)cc(C)c3C)CC2)n1	RXFP1 antagonist -79
O=C(Oc1ccc(N(C(=O)c2ccncc2)S(=O)(=O)c2ccc(Cl)cc2)cc1)c1ccncc1	none
Cc1ccc(CN(C)CC(=O)Nc2ccc3c(c2)CCC3)cc1	RXFP1 antagonist -64
CC(C)c1ccc(NC(=O)CN2C(=O)COc3ccc(S(=O)(=O)Nc4ccccc4)cc32)cc1	none (no result: p53 reactivation, gsp antagonist, RXFP1 antagonist, gsp ag, Tb PFK block)
CCOC(=O)N1CCN(CC(=O)Nc2ccc([N+](=O)[O-])cc2C(=O)Nc2ccccc2F)CC1	gsp antagonist 28µM
O=C(Nc1ccc(Cl)c(Cl)c1)Oc1ccc(NC(=O)c2ccco2)cc1	gsp antagonist 40µM, Tb PFK block 13µM
CCc1ccc(-c2nc3ccc(Br)cc3c(C(=O)O)c2C)s1	gsp ag inconclusive, RXFP1 agonist 7.1µM
COc1ccc(C(=O)NCCCn2ccnc2)cc1[N+](=O)[O-]	none
O=C(Oc1ccc(N(C(=O)c2ccncc2)S(=O)(=O)c2ccc(F)cc2)cc1)c1ccncc1	RXFP1 antagonist -90

Bioassay records from PubChem BioAssay.
